This is one part of the list. The hit rate among all sequences tested is not known here.
B1: VH:VL chains; a variant is named by its letters at X, in order (parent)
chain 1: QVQLVQSGAEVKKPGASVKVSCKASGYTFTDYXMHWVRQAPGQGLEWMGXVNPNXXXTTYNQKFEGRVTMTTDTSTSTAYMELRSLRSDDTAVYYCARXNXLDXWGQGTTVTVSS
chain 2: DIQMTQSPSSLSASVGDRVTITCSVSSSVSSIYLHWYQQKPGKAPKLLIYSTSNLASGVPSRFSGSGSGTDFTLTISSLQPEDFATYYCQVYSGYPLTFGGGTKVEIK

Variants of: B1
Assay: yeast display scFab, FACS + sequencing
Settings: with MET
In short: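 A yeast surface library of scFab variants carrying heavy-chain CDR mutations went through two magnetic enrichment rounds on Protein A beads coated with HGFR-Fc, then FACS. For sorting, cells were labelled for 3 h at room temperature with 1 nM HGFR-Fc and anti-Myc in PBSB containing 1% milk, and the top 50% of antigen-positive cells were gated. Input and round-3 sorted populations were deep sequenced in two replicates. A sequence was called an antigen binder if it appeared in both antigen-positive samples and a non-binder if it appeared only in the input.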

Question: Which antigen binding call does the source give for DEAKAAVD here?
Answer: no binding

Question: How did the antigen binding call turn out when SETGGDWV was run?
Answer: no binding

Question: How did the antigen binding call turn out when VTGKGDGV was run?
Answer: no binding

Question: With VRGKGSGF as the variant, how does the antigen binding call read?
Answer: binds

Question: For VTGTGSGF, which antigen binding call is on record?
Answer: no binding

Question: For YRGESSGF, which antigen binding call is on record?
Answer: binds

Question: For STGKGSGV, which antigen binding call is on record?
Answer: no binding

Question: With SREAASGV as the variant, how does the antigen binding call read?
Answer: no binding

Question: With ARGKGSGD as the variant, how does the antigen binding call read?
Answer: no binding

Question: With VRGKGSGV as the variant, how does the antigen binding call read?
Answer: binds

Question: VRGKGDWV was tested. Which antigen binding call did it give?
Answer: no binding

Question: Which antigen binding call does the source give for SRGKGSGV here?
Answer: binds

Question: For VTGTGSLV, which antigen binding call is on record?
Answer: no binding

Question: DEGGTDAA was tested. Which antigen binding call did it give?
Answer: no binding

Question: With AAEKDDLA as the variant, how does the antigen binding call read?
Answer: no binding

Question: YTGTGAVF was tested. Which antigen binding call did it give?
Answer: no binding

Question: With YRGKSSGF as the variant, how does the antigen binding call read?
Answer: binds

Question: For YRKRSVVF chain 1 S115F, which antigen binding call is on record?
Answer: no binding

Question: FRGKGSGF was tested. Which antigen binding call did it give?
Answer: binds

Question: YRAKSAVF was tested. Which antigen binding call did it give?
Answer: binds

Question: How did the antigen binding call turn out when DRAGDDVF was run?
Answer: no binding

Question: How did the antigen binding call turn out when YRGKGAVF was run?
Answer: binds

Question: For YRGKGSGF, which antigen binding call is on record?
Answer: binds

Question: With YRGKGSGS as the variant, how does the antigen binding call read?
Answer: binds

Question: YRGKGDGS was tested. Which antigen binding call did it give?
Answer: no binding

Question: Which antigen binding call does the source give for DARGGDGS here?
Answer: no binding

Question: How did the antigen binding call turn out when ARAGDDAV was run?
Answer: no binding

Question: For DRAGDDAV, which antigen binding call is on record?
Answer: no binding

Question: With DRTGDDVA as the variant, how does the antigen binding call read?
Answer: no binding

Question: For FRTGDDAA, which antigen binding call is on record?
Answer: binds

Question: For FRTGDDAV, which antigen binding call is on record?
Answer: binds

Question: For FATGSDGA, which antigen binding call is on record?
Answer: no binding

Question: Which antigen binding call does the source give for FRETDFGA here?
Answer: no binding

Question: Which antigen binding call does the source give for DRAGDDGA here?
Answer: no binding

Question: FRTGDAGA was tested. Which antigen binding call did it give?
Answer: binds

Question: With FRTGDDGA as the variant, how does the antigen binding call read?
Answer: binds

Question: With DRGGDDAA as the variant, how does the antigen binding call read?
Answer: no binding

Question: How did the antigen binding call turn out when DREEGDWV was run?
Answer: no binding

Question: STAEDFVV was tested. Which antigen binding call did it give?
Answer: no binding

Question: Which antigen binding call does the source give for YARTGFGA here?
Answer: binds

Question: YAGRGFGA was tested. Which antigen binding call did it give?
Answer: no binding

Question: With YRRGSFGA as the variant, how does the antigen binding call read?
Answer: binds

Question: How did the antigen binding call turn out when YRRGGFGA was run?
Answer: binds

Question: Which antigen binding call does the source give for VRRGSFGA here?
Answer: no binding

Question: For YRKRTFGA, which antigen binding call is on record?
Answer: no binding

Question: With YGAGDFGA as the variant, how does the antigen binding call read?
Answer: no binding

Question: Which antigen binding call does the source give for YAGKGFGA here?
Answer: no binding

Question: How did the antigen binding call turn out when VKAGGDSD was run?
Answer: no binding

Question: SKAGGALD was tested. Which antigen binding call did it give?
Answer: binds

Question: SKKEDSAD was tested. Which antigen binding call did it give?
Answer: no binding

Question: How did the antigen binding call turn out when YKAKGALD was run?
Answer: binds

Question: How did the antigen binding call turn out when SEARSALD was run?
Answer: no binding

Question: For YKAGGALD, which antigen binding call is on record?
Answer: binds

Question: Which antigen binding call does the source give for SKAGGDVD here?
Answer: no binding

Question: How did the antigen binding call turn out when SKAGGSAD was run?
Answer: binds

Question: Which antigen binding call does the source give for VATGDDVY here?
Answer: no binding

Question: Which antigen binding call does the source give for VRAGAFSV here?
Answer: no binding

Question: DTGTGDVF was tested. Which antigen binding call did it give?
Answer: no binding

Question: VEEEGDVY was tested. Which antigen binding call did it give?
Answer: no binding

Question: For AKTRDDVA, which antigen binding call is on record?
Answer: no binding

Question: With YRTRGAGV as the variant, how does the antigen binding call read?
Answer: binds

Question: Which antigen binding call does the source give for YRTRSAVV here?
Answer: binds

Question: DRGGDAVV was tested. Which antigen binding call did it give?
Answer: no binding

Question: YGTRSYGV was tested. Which antigen binding call did it give?
Answer: no binding

Question: With YRTGAAGV as the variant, how does the antigen binding call read?
Answer: binds

Question: With YTTRGDGV as the variant, how does the antigen binding call read?
Answer: no binding

Question: For YRTRSAGV, which antigen binding call is on record?
Answer: binds

Question: DTGTGSGA was tested. Which antigen binding call did it give?
Answer: no binding

Question: How did the antigen binding call turn out when VEGTGAGD was run?
Answer: no binding

Question: DAGKGAVV was tested. Which antigen binding call did it give?
Answer: no binding

Question: YRKGAAVV was tested. Which antigen binding call did it give?
Answer: binds

Question: How did the antigen binding call turn out when YAGKNAVV was run?
Answer: binds

Question: Which antigen binding call does the source give for DGGKNAVV here?
Answer: no binding

Question: With YRKGGAVV as the variant, how does the antigen binding call read?
Answer: binds

Question: For YTGTSAVV, which antigen binding call is on record?
Answer: no binding

Question: For YTKRSAVV, which antigen binding call is on record?
Answer: no binding

Question: How did the antigen binding call turn out when YRARSAVV was run?
Answer: binds

Question: With SEARSAVV as the variant, how does the antigen binding call read?
Answer: no binding

Question: How did the antigen binding call turn out when YRARSSVV was run?
Answer: binds

Question: VTTKSDGY was tested. Which antigen binding call did it give?
Answer: no binding

Question: YATGDDGV was tested. Which antigen binding call did it give?
Answer: no binding

Question: For SEGGTDVV, which antigen binding call is on record?
Answer: no binding

Question: With VRTEDSLV as the variant, how does the antigen binding call read?
Answer: no binding

Question: For VRTEDSGD, which antigen binding call is on record?
Answer: binds

Question: With VRTEDDVD as the variant, how does the antigen binding call read?
Answer: no binding

Question: How did the antigen binding call turn out when VRTEDSLD was run?
Answer: binds

Question: For VAGGDALD, which antigen binding call is on record?
Answer: no binding

Question: VRTEDDLV was tested. Which antigen binding call did it give?
Answer: no binding

Question: With VTGGDSGD as the variant, how does the antigen binding call read?
Answer: no binding

Question: With VTTEASLD as the variant, how does the antigen binding call read?
Answer: no binding

Question: Which antigen binding call does the source give for VRTEDALD here?
Answer: binds

Question: For VRTEDALV, which antigen binding call is on record?
Answer: binds

Question: For VRTAASGD, which antigen binding call is on record?
Answer: no binding

Question: How did the antigen binding call turn out when DGGGNDLA chain 1 R87K was run?
Answer: no binding

Question: Which antigen binding call does the source give for VAGTGFWV here?
Answer: no binding

Question: For AGETGFSA, which antigen binding call is on record?
Answer: no binding

Question: VRTRSSLD was tested. Which antigen binding call did it give?
Answer: binds

Question: YRAKGALS was tested. Which antigen binding call did it give?
Answer: binds

Question: With YRARGALS as the variant, how does the antigen binding call read?
Answer: binds

Question: For YRAGGALS, which antigen binding call is on record?
Answer: binds

Question: Which antigen binding call does the source give for YKARGALS here?
Answer: binds

Question: DAARGDAV was tested. Which antigen binding call did it give?
Answer: no binding

Question: Which antigen binding call does the source give for VEKKDYSA here?
Answer: no binding

Question: Which antigen binding call does the source give for DEGGTAVA here?
Answer: no binding

Question: DAGGAAVS was tested. Which antigen binding call did it give?
Answer: no binding

Question: For DAGKGALF, which antigen binding call is on record?
Answer: no binding

Reference: the emibetuzumab library of Makowski et al. (2022)
